From PubChem BioAssay
The list is not random: actives were taken first. Their share in the collection is about 1.2%.
Avidin fluor = avidin bead compound fluorescence profile | Avidin beads, compound fluorescence 488/530 nm, flow cytometry; stronger effect = higher value | fluorescence (KMESF) at 10 µM | 0.38% of 220,000 active | AID 1775; in the data active means fluorescence above about 47
RGS16-Gao HTS = modulates binding between human RGS16 and Galphao; binding response (% of control), % at 10 µM; 0.38% of 220,000 active; bead-based flow cytometry RGS16-Galphao binding, fluorescence; actives lie on both sides; AID 1441;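 further: Galphao activated by GDP with aluminum fluoride before binding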
Target sequence (O15492 whole entry, looked up): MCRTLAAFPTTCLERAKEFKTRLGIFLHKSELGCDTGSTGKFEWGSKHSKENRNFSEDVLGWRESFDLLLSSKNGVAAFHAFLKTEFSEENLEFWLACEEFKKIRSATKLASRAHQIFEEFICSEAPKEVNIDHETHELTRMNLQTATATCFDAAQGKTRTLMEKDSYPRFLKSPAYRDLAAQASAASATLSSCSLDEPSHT
Target sequence (P09471 whole entry, looked up): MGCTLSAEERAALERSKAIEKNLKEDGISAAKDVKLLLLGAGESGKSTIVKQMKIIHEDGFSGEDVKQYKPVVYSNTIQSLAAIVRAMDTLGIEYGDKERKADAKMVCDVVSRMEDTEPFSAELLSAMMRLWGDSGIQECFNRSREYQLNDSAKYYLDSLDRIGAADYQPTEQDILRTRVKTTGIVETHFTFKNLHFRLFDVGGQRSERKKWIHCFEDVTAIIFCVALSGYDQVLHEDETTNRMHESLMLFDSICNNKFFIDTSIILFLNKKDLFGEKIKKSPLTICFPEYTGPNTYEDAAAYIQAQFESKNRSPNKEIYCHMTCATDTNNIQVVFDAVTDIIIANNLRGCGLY
RGS8-Gao reg = regulators of human RGS8-Galphao interaction; response (percent of control binding), % at 10 µM; multiplexed bead flow cytometry, RGS8-Galphao binding; actives lie on both sides; 0.34% of 220,000 active; AID 1423; in the data active means response below about 60% or above about 140%; inactive means in between;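 further: Galphao activated as the GDP aluminium fluoride complex binding bead-coupled RGS8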
Target sequence (P09471 whole entry, looked up): as above
RGS4-Gao reg = modulates binding of RGS4 to human Galphao | P09471 | Multiplexed bead flow cytometry; actives lie on both sides | binding response (% of control), % at 10 µM | 0.33% of 220,000 active | AID 1415; in the data active means binding response below about 49% or above about 150%; inactive means in between;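 further: fluorescent Galphao activated with aluminum fluoride binding bead-coupled RGS4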
GSH bead fluor = compound fluoresces at 488/530 nm on GSH beads; GSH beads flow cytometry, compound fluorescence 488/530 nm; stronger effect = higher value; fluorescence (KMESF) at 10 µM; 0.25% of 190,000 active; AID 1776; in the data active means fluorescence above about 89;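 further: glutathione beads carrying GST-tagged Bcl family fusion proteins plus one bare bead set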
RGS7-Gao reg = modulates binding of RGS7 to human Galphao; AID 1439; binding response (% of control), % at 10 µM; Multiplexed bead flow cytometry; actives lie on both sides; 0.35% of 220,000 active; P09471; in the data active means binding response below about 49% or above about 150%; inconclusive means no clear call, values can overlap the other calls; inactive means in between;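 further: fluorescent Galphao held in activated GDP-AlF4 state binding bead-coupled RGS7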
RGS-Gao = regulators of human RGS4-Galphao interaction; 99% of 1,600 active; RGS4–Galpha-o binding response, % at 10 µM; shares compounds with RGS16-Gao HTS; multiplexed bead flow cytometry, RGS–Galpha-o binding; AID 1504;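 further: fluorescently labeled Galpha-o bound to GDP with aluminium fluoride binding biotinylated RGS beads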
Biotin-avidin = biotin-avidin bead binding disruption counter-screen | 1,700 tested, under 10 active | streptavidin beads, fluorescein-biotin binding, flow cytometry | shares compounds with RGS16-Gao HTS | inhibition, % at 10 µM;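 active means inhibition above 50%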;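 further: median green fluorescence of gated singlet beads compared with DMSO control wells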
RGS8-Gao single = confirmation of regulators of human RGS8-Galphao interaction | shares compounds with RGS16-Gao HTS | bead-based flow cytometry RGS8-Galphao binding, fluorescence; actives lie on both sides | binding response (% of control), % at 10 µM | 3% of 1,700 active; in the data active means binding response below about 72% or above about 130%; inactive means in between;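 further: Galphao activated as GDP AlF4 complex before binding bead RGS8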
RGS7-Gao confirm = RGS7-Galphao interaction regulation, single point confirmation | shares compounds with RGS16-Gao HTS | AID 1837 | bead-based flow cytometry RGS7-Galphao binding; actives lie on both sides | response (percent of control binding), % at 10 µM | 7.8% of 1,700 active; in the data active means response below about 75% or above about 130%; inactive means in between;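 further: fluorescent Galphao activated with GDP and aluminum fluoride binding bead-coupled RGS7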
RGS16-Gao single = RGS16-Galphao interaction regulation, single point confirmation; 4% of 1,700 active; bead-based flow cytometry, RGS16-Galphao binding; actives lie on both sides; response (% of control binding), % at 10 µM; shares compounds with RGS16-Gao HTS; AID 1838; in the data active means response below about 74% or above about 130%; inactive means in between;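 further: Galphao activated as the GDP aluminium fluoride complex binding bead-coupled RGS16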
RGS4-Gao confirm = RGS4-Galphao interaction regulation, single point confirmation; shares compounds with RGS16-Gao HTS; RGS4-Galphao binding, multiplexed bead flow cytometry; actives lie on both sides; binding response (% of control), % at 10 µM; 4% of 1,700 active; AID 1840; in the data active means binding response below about 74% or above about 130%; inactive means in between
RGS19-Gao conf = confirmation of regulators of human RGS19-Galphao interaction. shares compounds with RGS16-Gao HTS. bead-based flow cytometry RGS19-Galphao binding; actives lie on both sides. AID 1841. 5% of 1,700 active. response (percent of control binding), % at 10 µM; in the data active means response below about 50% or above about 160%; inactive means in between
A number is an active result; . = inactive; ? = inconclusive; / = not tested or not shown; [ ] = dose if it differs, or a comment. Unless noted, how the calls were made is not given here.

SMILES | Avidin fluor | RGS16-Gao HTS | RGS8-Gao reg | RGS4-Gao reg | GSH bead fluor | RGS7-Gao reg | Biotin-avidin | RGS8-Gao single | RGS7-Gao confirm | RGS16-Gao single | RGS4-Gao confirm | RGS19-Gao conf | others
CC(C)=CCCC(C)CN1CCC(N2CCC(C(=O)NC(C)C)CC2)CC1 (configuration not stated) | . | . | . | . | . | . | / | / | / | / | / | /
Cc1cc(F)ccc1NCc1cc2c(cc1[N+](=O)[O-])OCO2 | . | -41 | . | . | . | . | . | . | . | . | . | . | RGS-Gao=84
Cc1ccc(/C=C/C(=O)N2CCCC(C(N)=O)C2)o1 (configuration not stated) | . | . | . | . | / | ? | / | / | / | / | / | /
COc1ccc(S(=O)(=O)N2CCN(C(=O)COc3ccc4c(C)cc(=O)oc4c3)CC2)cc1 | . | . | . | . | . | . | / | / | / | / | / | /
Cc1onc(-c2ccccc2)c1CNS(=O)(=O)c1cccc(Cl)c1 | . | . | . | 153[activator] | / | ? | . | . | . | . | . | .
CCOC(=O)c1nnn(CC(=O)NC(=O)Nc2ccc(F)cc2)c1C(=O)OCC | . | . | . | . | . | ? | / | / | / | / | / | /
CCCCNC(=O)c1cnc2n(c1=O)CCS2 | . | . | . | . | . | . | / | / | / | / | / | /
Cc1ccc(Nc2ccc(S(=O)(=O)N3CCOCC3)cc2[N+](=O)[O-])c(C)c1 | . | . | . | . | . | . | / | / | / | / | / | /
O=C(NCCCn1ccnc1)c1cccc(S(=O)(=O)NCc2ccccc2)c1 | . | . | . | . | . | . | / | / | / | / | / | /
CCNc1ccc(S(=O)(=O)N(C)C)cc1NCC(=O)Nc1ccccc1F | . | . | . | . | . | . | / | / | / | / | / | /
O=C(NCc1ccccc1)c1ccc(C(=O)N(C2CCCCC2)C2CCCCC2)cc1 | / | / | / | / | . | / | . | . | . | . | . | .
O=C(Cc1noc2ccccc12)Nc1ccc2ccccc2c1 | . | 25 | . | . | . | . | . | . | . | . | . | . | RGS-Gao=91
O=Cc1ccc(-c2ccc(Cl)cc2Cl)[nH]1 | . | 15 | 26 | 26 | . | 16 | . | . | . | . | . | .
Cc1occc1-c1nnc(SCC(=O)NCc2cccs2)n1-c1ccc(F)cc1 | . | . | . | . | . | . | / | / | / | / | / | /
Cc1sc2nc(CN3CCOCC3)nc(N3CCOCC3)c2c1C | . | . | 143[activator] | . | . | . | . | . | . | . | . | . | RGS-Gao=116
O=C1CS/C(=N/N=C/c2c[nH]c3ccccc23)N1 | . | 175.9[activator] | . | 154.8[activator] | / | ? | . | . | . | . | . | .
Cc1ccc(-n2c(C)nn(Cc3ccc([N+](=O)[O-])cc3)c2=O)cc1 | . | . | . | . | . | ? | / | / | / | / | / | /
COc1ccc(N2CCN(C(=O)COc3ccc4ccccc4c3)CC2)cc1 | 53 | . | . | . | . | . | / | / | / | / | / | /
NC(=O)C1CCN(C2=C(NS(=O)(=O)c3ccccc3)C(=O)c3ccccc3C2=O)CC1 | . | 16 | 19 | 26 | / | ? | . | . | . | . | . | .
CCN(CC)S(=O)(=O)c1cccc(-c2nnc(SCCOc3ccccc3C)o2)c1 | / | 211[activator] | / | 177[activator] | . | 153[activator] | . | . | . | . | . | .
CC1(C)OC(=O)C(=Cc2ccc(-c3ccc(S(N)(=O)=O)cc3)o2)C(=O)O1 | . | . | . | . | . | . | . | 72 | . | . | . | 50
CCOC(=O)C1CCCN(c2c(N3CCN(C)CC3)c(=O)c2=O)C1 (configuration not stated) | . | . | . | . | . | . | / | / | / | / | / | /
O=C(NCc1cccnc1)Nc1cccc(NC(=O)NCc2cccnc2)c1 | . | . | . | . | . | . | / | / | / | / | / | /
CCCCc1c(C)nc2ccc(C(=O)OCC)cc2c1Cl | . | . | . | . | . | . | / | / | / | / | / | /
O=[N+]([O-])c1cccc(/C=N/n2c(COc3ccccc3)n[nH]c2=S)c1 | . | 272[activator] | . | . | . | . | . | . | . | . | . | . | RGS-Gao=118
SMILES | Avidin fluor | RGS16-Gao HTS | RGS8-Gao reg | RGS4-Gao reg | GSH bead fluor | RGS7-Gao reg | Biotin-avidin | RGS8-Gao single | RGS7-Gao confirm | RGS16-Gao single | RGS4-Gao confirm | RGS19-Gao conf | others
CC1(C)CC2CC(C)(CN2/C=N/c2sc3c(c2C#N)CC(C)(C)NC3(C)C)C1 (configuration not stated) | . | . | . | . | / | ? | / | / | / | / | / | /
CCCn1c(N)c(C(=O)CSc2nc3ccccc3c(=O)n2Cc2ccccc2)c(=O)[nH]c1=O | 64 | . | . | 226.7[activator] | . | 157.6[activator] | . | . | 65.2 | . | . | 48.2
CC(=O)c1ccc(O)c(CC=C(C)C)c1 | . | . | . | . | / | ? | / | / | / | / | / | /
O=C(COC(=O)Cc1cccc(C(F)(F)F)c1)Nc1ccc2c(c1)OCCO2 | . | . | . | . | . | . | / | / | / | / | / | /
CCOC(=O)C1=C(C)NC2=C(C(=O)CC(C)(C)C2)C1c1coc2ccccc2c1=O (configuration not stated) | 60 | . | . | . | . | . | / | / | / | / | / | /
CCOCCCn1c(SC(C(=O)Nc2cc(C)ccc2C)c2ccccc2)nnc1-c1ccc(Cl)cc1 (configuration not stated) | . | . | . | . | . | . | / | / | / | / | / | /
C/C(=N\NC(=O)c1ccc(NS(=O)(=O)c2cccs2)cc1)c1ccc(O)cc1O | . | . | . | . | / | ? | / | / | / | / | / | /
Cc1cc(NC(=O)CN2C(=O)NC3(CCC(C)CC3)C2=O)no1 (configuration not stated) | . | . | 23 | 24 | . | 23 | . | . | . | . | . | .
C=CCn1c(O)c(N=NC(=O)OCC)c2ccccc21 | . | . | . | . | . | . | / | / | / | / | / | /
O=C(NCC1CCS(=O)(=O)C1)Oc1ccccc1 (configuration not stated) | . | 291[activator] | . | . | . | . | . | . | . | . | . | . | RGS-Gao=108
O=S(=O)(N/N=C/c1ccc(F)cc1)c1ccccc1 | . | . | . | . | . | . | / | / | / | / | / | /
CCCc1ccc(C(=O)NC(=O)c2ccccc2O)cc1 | . | . | 53.4 | 32.9 | / | ? | . | . | . | . | . | .
COc1ccccc1NC(=O)Cn1c(=O)n(-c2ccccc2)c(=O)c2oc3ccccc3c21 | . | . | . | . | . | . | / | / | / | / | / | /
C#CCOCCOCCOCCNc1nc(N2CCOCC2)nc(N2CCN(C(=O)[C@H]([C@@H](C)CC)n3cc([C@@H](N)CC(C)C)nn3)CC2)n1 | . | . | . | . | . | . | / | / | / | / | / | /
